Where a name gives a salt, the structure may show the parent alone.
Experiments:
Test in all cases: Euclidean distance of Cell Painting phenotypic profile (signed KS, 77 features) to DMSO centroid (dimensionless distance); 5 or 10 uM (library dependent); higher = stronger phenotypic change vs DMSO (phenoactivity)
Conditions in all cases: 48 h
786-O = system: 786-O
Procedure, shortened: (§1)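 Phenoactivity is computed as Euclidean distance to the median vehicle profile. The profiles, drawn from 77 Harmony features scored as signed Kolmogorov-Smirnov statistics versus same-plate vehicle wells, were corrected for plate position, correlation-weighted and replicate-averaged at the top dose. Stained cells were imaged confocally at 20X (9 fields/well) after 48 h with library compounds at 10 or 5 uM, 0.1% DMSO final, in five cancer lines and a healthy fibroblast line.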

A549 = system: A549
Procedure, shortened: as §1

DU145 = system: DU145
Procedure, shortened: as §1

FB = system: FB
Procedure, shortened: as §1

HEPG2 = system: HEPG2
Procedure, shortened: as §1

OVCAR4 = system: OVCAR4
Procedure, shortened: as §1

SMILES	Euclidean distance (786-O)	Euclidean distance (A549)	Euclidean distance (DU145)	Euclidean distance (FB)	Euclidean distance (HEPG2)	Euclidean distance (OVCAR4)
COc1ccc(CNc2nc(N3CCC[C@H]3CO)ncc2C(=O)NCc2ncccn2)cc1Cl [Avanafil]	1.22	0.789	1.12	0.94	0.764	1.44
CC(C)NCC(O)COc1ccc(CC(N)=O)cc1 (stereo unspecified) [Atenolol]	1.33	0.613	0.819	0.889	1.22	0.667
N=C(N)c1ccc(OCCCCCOc2ccc(C(=N)N)cc2)cc1 [Pentamidine]	1.54	2.11	1.64	0.958	2.12	1.65
CC1=C(C(=O)Nc2cc3cn[nH]c3cc2F)C(c2ccc(C(F)(F)F)cc2)CC(=O)N1 (stereo unspecified)	2.35	1.68	2.39	2.35	0.954	2.51
O=C(O)c1ccccc1Nc1cccc(C(F)(F)F)c1 [Flufenamic acid]	1.11	1.08	0.674	1.09	0.711	1.36
CCCCC[C@H](O)/C=C/[C@H]1[C@H](O)CC(=O)[C@@H]1C/C=C\CCCC(=O)O [Prostaglandin E2 (PGE2)]	1.77	0.85	0.915	1.08	0.522	1.33
CNCCc1ccccn1 [Betahistine 2HCl]	1.56	0.851	1.21	0.822	0.61	1.03
CCNC(=O)Nc1ccc(-c2nc3c(c(N4CCOC[C@@H]4C)n2)CCN(C2COC2)C3)cc1	3.58	3.22	1.78	4.11	3.1	4.55
CC(C)c1nc(N(C)S(C)(=O)=O)nc(-c2ccc(F)cc2)c1/C=C/[C@@H](O)C[C@@H](O)CC(=O)O [Rosuvastatin Calcium]	0.535	0.682	2.17	1.71	1.03	0.889
COc1cc2c(cc1OC)[C@@H]1Cc3ccc(OC)c(OC)c3CN1CC2 [Rotundine]	1.84	0.769	1.07	1.26	0.595	1.2
C#C[C@]1(O)CC[C@H]2[C@@H]3CCc4cc(OC)ccc4[C@H]3CC[C@@]21C [Mestranol]	1.12	0.814	0.785	1.26	0.905	1.38
CC1=NN(c2ccc(C)c(C)c2)C(=O)/C1=N\Nc1cccc(-c2cccc(C(=O)O)c2)c1O [Eltrombopag Olamine]	1.58	1.04	1.13	2.4	1.69	1.49
CN(C)CCOC(=O)COc1ccc(Cl)cc1 [Meclofenoxate (Centrophenoxine) HCl]	0.714	0.913	1.3	0.93	1.13	1.29
CC(CCc1ccccc1)NCC(O)c1ccc(O)c(C(N)=O)c1 (stereo unspecified) [Labetalol HCl]	1.08	0.727	0.701	1.03	0.361	1.22
CCOC(=O)c1ccc(O)cc1 [Ethylparaben]	0.729	0.362	0.901	0.865	0.385	1.31
CC(N/C(=N\C#N)Nc1ccncc1)C(C)(C)C (stereo unspecified) [Pinacidil]	1.01	0.907	2.42	1.15	0.55	1.54
Nc1nc2ccc(OC(F)(F)F)cc2s1 [Riluzole]	1.03	0.891	2.58	1.3	0.688	0.739
COc1ccc2ccc(=O)oc2c1CC=C(C)C [Osthole]	1.34	0.749	0.86	1.14	0.394	0.956
CCN(CC)Cc1ccc2cc(COC(=O)Nc3ccc(C(=O)NO)cc3)ccc2c1 [Givinostat (ITF2357)]	2.68	3.9	2.88	3.63	4.2	3.32
CCOC(=O)C(C)(C)Oc1ccc(Cl)cc1 [Clofibrate]	0.866	0.429	1.7	1.41	0.393	0.939
CCc1c(Cl)c(O)c(Cl)c(O)c1C(=O)O[C@H]1[C@H](O)[C@H](OC)[C@H](OC/C2=C\C=C\C[C@H](O)/C(C)=C/[C@H](CC)[C@@H](O[C@@H]3OC(C)(C)[C@@H](OC(=O)C(C)C)[C@H](O)[C@@H]3O)/C(C)=C/C(C)=C/C[C@@H]([C@@H](C)O)OC2=O)O[C@@H]1C [Fidaxomicin]	1.59	1.88	1.64	1.94	1.5	1.68
CCOc1nc2cccc(C(=O)O)c2n1Cc1ccc(-c2ccccc2-c2nnn[nH]2)cc1 [Candesartan]	2.07	1.74	1.69	3.34	0.856	1.84
C=C[C@@H]1C[C@]1(NC(=O)[C@@H]1C[C@@H]2CN1C(=O)[C@H](C(C)(C)C)NC(=O)O[C@@H]1C[C@H]1CCCCCc1nc3ccc(OC)cc3nc1O2)C(=O)NS(=O)(=O)C1CC1 [Grazoprevir]	1.16	1.31	1.33	1.88	0.937	1.22

SMILES	Euclidean distance (786-O)	Euclidean distance (A549)	Euclidean distance (DU145)	Euclidean distance (FB)	Euclidean distance (HEPG2)	Euclidean distance (OVCAR4)
CC(=O)O[C@@H]1CC[C@@]2(C)[C@@H](CC[C@]3(C)[C@@H]2C(=O)C=C2[C@@H]4[C@@H](C)[C@H](C)CC[C@]4(C)CC[C@]23C)[C@@]1(C)C(=O)O	0.752	0.999	1.02	0.939	0.732	0.773
O=C(c1cccc(Cl)c1F)N1CCN(Cc2cccc(Nc3nccs3)n2)CC1	2.99	3.18	1.34	2.34	2.74	2.83
CCN[C@@H]1C[C@H](N)[C@@H](O[C@H]2OC(CN)=CC[C@H]2N)[C@H](O)[C@H]1O[C@H]1OC[C@](C)(O)[C@H](NC)[C@H]1O [Netilmicin Sulfate]	1.12	0.92	1.18	0.946	0.625	0.916
Nc1nc2[nH]cnc2c(=S)[nH]1 [Thioguanine]	1.65	2.5	1.48	0.807	3.13	2.12
O=C(O)CCCCCCCC(=O)O [Azelaic acid]	0.8	1.26	0.798	0.728	0.834	0.801
NC1(c2ccc(-c3nc4ccn5c(=O)[nH]nc5c4cc3-c3ccccc3)cc2)CCC1	3.5	2.58	2.67	3.61	2.59	2.07
O=C1CN(/N=C/c2ccc([N+](=O)[O-])o2)C(=O)N1 [Nitrofurantoin]	1.11	0.86	1.02	0.744	0.699	0.831
Cc1ccccc1N1CCN(CCc2nnc3n2CCCC3)CC1 [Dapiprazole Hydrochloride]	1.23	0.715	0.81	0.786	1.09	1.17
COc1ccc(C2C(=O)c3ccccc3C2=O)cc1 [Anisindione]	0.89	0.546	1.76	1.61	0.828	0.667
C[C@@H]1O[C@@H](O[C@H]2[C@H](Oc3cc(O)c4c(c3)O[C@H](c3ccc(O)cc3)CC4=O)O[C@H](CO)[C@@H](O)[C@@H]2O)[C@H](O)[C@H](O)[C@H]1O [Naringin]	1.25	1.01	0.644	1.2	0.575	1.74
CC(=O)OCC(=O)[C@@]1(O)CC[C@H]2[C@@H]3CCC4=CC(=O)CC[C@]4(C)[C@H]3C(=O)C[C@@]21C [Cortisone acetate]	1.03	0.746	1.1	1.06	0.755	1.67
Cc1cc(C2CCCCC2)n(O)c(=O)c1 [Ciclopirox]	2.74	2.85	2.81	3.29	3.45	3.51
CO[C@@]1(NC(=O)C(C(=O)O)c2ccc(O)cc2)C(=O)N2C(C(=O)O)=C(CSc3nnnn3C)CO[C@@H]21 (stereo partly specified) [Latamoxef sodium]	1.53	0.777	1.09	0.907	0.797	1.39
CCc1c(C)[nH]c2c1C(=O)C(CN1CCOCC1)CC2 (stereo unspecified) [Molindone hydrochloride]	1.11	0.479	0.934	0.703	0.317	0.874
CCC(=O)N1CCN(c2ccc(-n3c(=O)ccc4cnc5ccc(-c6cnc7ccccc7c6)cc5c43)cc2C(F)(F)F)CC1 [Torin 1]	2.66	3.46	2.74	4.26	2.78	3.47
O=C(O)CCCC[C@@H]1CCSS1 (racemic) [Thioctic acid]	1.09	0.518	1.41	0.755	0.413	0.684
Cc1ccc([C@@H]2O[C@H](CO)[C@@H](O)[C@H](O)[C@H]2O)cc1Cc1ccc(-c2ccc(F)cc2)s1 [Canagliflozin hemihydrate]	1.46	2.27	0.936	1.44	1.06	1.37
CN(C)C(=O)c1ccc(S(=O)(=O)c2ccc(NC(=O)[C@@](C)(O)C(F)(F)F)c(Cl)c2)cc1	0.701	1.81	0.801	0.955	2	0.57
CN1CCCC(n2nc(Cc3ccc(Cl)cc3)c3ccccc3c2=O)CC1 (stereo unspecified) [Azelastine HCl]	1.09	0.991	0.881	2.15	1.14	0.789
CC(C)n1nc(-c2cc3cc(O)ccc3[nH]2)c2c(N)ncnc21	4.59	3.23	2.64	4.3	3.12	4.61
CNS(=O)(=O)Cc1ccc2[nH]cc(CCN(C)C)c2c1 [Sumatriptan Succinate]	1.54	1.49	0.753	1.35	0.966	1.66
C[C@@H]1O[C@@H](OC[C@H]2O[C@@H](Oc3c(-c4ccc(O)c(O)c4)oc4cc(O)cc(O)c4c3=O)[C@H](O)[C@@H](O)[C@@H]2O)[C@H](O)[C@H](O)[C@H]1O [Rutin]	1.11	0.756	0.783	0.933	0.632	0.909
COc1ccc(C2OCC3C(c4cc(OC)c(OC)c(OC)c4)OCC23)cc1OC (stereo unspecified) [Magnolin]	0.904	0.78	1.05	1.02	0.56	0.966
